Values joined by “and” are separate entries in the source; they are usually repeats but may differ in a detail not shown here. Equal entries are not always repeated. Active and inactive are the calls of the source. How the source made its calls: active means hit-call score of the fitted dose curve at least 0.9, where 1 is the maximum; inactive means score below 0.9.
What follows are compounds tested on Interleukin-8 (IL8), CXCL8 (gene 3576) (assay: BSK_3C_IL8: BioMAP Diversity Plus: 3C Assay for Interleukin-8 (IL8) Biomarker Activity (AID 2283020)). Settings: primary human endothelial cells (HUVEC); actives raise or lower the signal.
Procedure: BSK_3C is a cell-based, multiplexed-readout assay that uses umbilical vein endothelium, a human vascular primary cell, with measurements taken at 24 hours after chemical dosing in a 96-well plate.BSK_3C_IL8 is an assay component measured in the BSK_3C assay. It measures IL-8 antibody related to regulation of gene expression using ELISA technology.Data from the assay component BSK_3C_IL8 was analyzed into 1 assay endpoint. This assay endpoint, BSK_3C_IL8, was analyzed with bidirectional fitting relative to DMSO as the negative control and baseline of activity. Using a type of binding reporter, gain or loss-of-signal activity can be used to understand changes in the signaling as they relate to the gene CXCL8. Furthermore, this assay endpoint can be referred to as a primary readout, because this assay has produced multiple assay endpoints where this one serves a signaling function. To generalize the intended target to other relatable targets, this assay endpoint is annotated to the cytokine intended target family, where the subfamily is interleukins.
The levels of cell surface (or secreted, indicated by the prefix "s") biomarker endpoints were measured by ELISA. Overt cytotoxicity to cells in confluent adherent cultures (all systems other than the BT system) was assessed by measuring total protein levels using sulforhodamine B (SRB) staining in parallel cultures at the time of biomarker measurements, indicated as SRB endpoints. For proliferation assays for adherent cell types, individual cell types are cultured at sub-confluence and relative cell numbers quantified by SRB staining at time points optimized for each system (48 h: 3C and CASM3C systems; 72 h: BT and HDF3CGF systems; 96 h: SAg system). SRB was performed by staining cells with 0.1% SRB after fixation with 10% TCA and reading wells at 560 nm.Viability and proliferation of PBMC (T cells) was quantified by Alamar Blue reduction for the SAg and BT systems. For PBMC viability (referred to as PBMC Cytotoxicity within the assay endpoint names), cells were plated (75,000/well in a 96-well plate) and then chemical samples added for 1 h before addition of activators, SEB and TSST-1 (20 ng/mL final concentration each). Cells were incubated for 90 h. Then, Alamar Blue (20 uL/well) (Invitrogen, Cat DAL1100) was added for 6 h, and the plates were read with a fluorescence microplate reader at 546/580 nm (excitation/emission). For PBMC proliferation, cells were plated and activated as above but incubated for only 16 h prior to addition of Alamar Blue. Plates were read after 6 h.

Row | Compound | outcome | AC50
1 | CCOP(=O)(NC(C)C)Oc1ccc(SC)c(C)c1 (stereo not given) | inactive | 
2 | Cc1ccn2nc(S(=O)(=O)Nc3c(F)cccc3F)nc2n1 | inactive | 
3 | CC(C)=CC1C(C(=O)OCN2C(=O)C3=C(CCCC3)C2=O)C1(C)C (stereo not given) | inactive | 
4 | CSC1=N[C@@](C)(c2ccccc2)C(=O)N1Nc1ccccc1 |  | 8.64 µM (active)
5 | CCCSP(=O)(OCC)Oc1ccc(Br)cc1Cl (stereo not given) | inactive | 
6 | CCC(CC)Nc1c([N+](=O)[O-])cc(C)c(C)c1[N+](=O)[O-] |  | 23.8 µM (active)
7 | COP(=O)(OC)C(O)C(Cl)(Cl)Cl (stereo not given) | inactive | 
8 | COP(=O)(NC(C)=O)SC (stereo not given) | inactive | 
9 | CCC(=O)Nc1ccc(Cl)c(Cl)c1 | inactive | 
10 | CC(=NC#N)N(C)Cc1ccc(Cl)nc1 | inactive | 
11 | CC(Oc1cccc(Cl)c1)C(=O)O (stereo not given) | inactive | 
12 | CNC(=O)ON=C(SC)C(=O)N(C)C | inactive | 
13 | CN(C)C(=O)Nc1cccc(C(F)(F)F)c1 | inactive | 
14 | CNc1cnn(-c2cccc(C(F)(F)F)c2)c(=O)c1Cl | inactive | 
15 | CC(C)N(C(=O)SCC(Cl)=C(Cl)Cl)C(C)C |  | 30.2 µM (active)
16 | CSc1nnc(C(C)(C)C)c(=O)n1N | inactive | 
17 | CCOC(=O)CC(SP(=O)(OC)OC)C(=O)OCC (stereo not given) | inactive | 
18 | CCOP(=O)(OCC)Oc1cc(C)nc(C(C)C)n1 | inactive | 
19 | Nc1c(Cl)cc([N+](=O)[O-])cc1Cl | inactive | 
20 | CCOP(=S)(OCC)Oc1ccc([N+](=O)[O-])cc1 | inactive | 

Row | Compound | outcome | AC50
21 | O=[N+]([O-])c1cc(C(F)(F)F)c(Cl)c([N+](=O)[O-])c1Nc1ncc(C(F)(F)F)cc1Cl |  | 3.36 µM (active) and 4.25 µM (active)
22 | CCCCOC(=O)[C@@H](C)Oc1ccc(Oc2ccc(C#N)cc2F)cc1 | inactive | 
23 | CON=C(C(=O)OC)c1ccccc1CON=C(C)c1cccc(C(F)(F)F)c1 |  | 1.76 µM (active)
24 | O=C(O)c1cc(Oc2ccc(C(F)(F)F)cc2Cl)ccc1[N+](=O)[O-] | inactive | 
25 | C=C(C)[C@H]1Cc2c(ccc3c2O[C@@H]2COc4cc(OC)c(OC)cc4[C@@H]2C3=O)O1 |  | 20 µM (active)
26 | CCCOCC(=Nc1ccc(Cl)cc1C(F)(F)F)n1ccnc1 |  | 33.7 µM (active)
27 | C[Si](Cn1cncn1)(c1ccc(F)cc1)c1ccc(F)cc1 | inactive | 
28 | CCOP(=S)(Oc1cnc(C(C)(C)C)nc1)OC(C)C (stereo not given) |  | 30.2 µM (active)
29 | CCCCN(CC)c1c([N+](=O)[O-])cc(C(F)(F)F)cc1[N+](=O)[O-] | inactive | 
30 | CCCOc1nn(C(=O)NS(=O)(=O)c2ccccc2C(=O)OC)c(=O)n1C | inactive | 
31 | CCOC(=O)COc1cc(-c2nn(C)c(OC(F)F)c2Cl)c(F)cc1Cl | inactive | 
32 | CCC(=NOC/C=C/Cl)C1=C(O)CC(C2CCOCC2)CC1=O (stereo not given) | inactive | 
33 | FC(F)C(F)(F)OCC(Cn1cncn1)c1ccc(Cl)cc1Cl (stereo not given) | inactive | 
34 | Cc1nn(-c2cc(NS(C)(=O)=O)c(Cl)cc2Cl)c(=O)n1C(F)F | inactive | 
35 | COc1cccc(C(=O)NN(C(=O)c2cc(C)cc(C)c2)C(C)(C)C)c1C | inactive | 
36 | COc1cc(OC)nc(Sc2cccc(Cl)c2C(=O)O)n1 | inactive | 
37 | CCOP(=S)(OCC)Oc1ccc2c(C)c(Cl)c(=O)oc2c1 | inactive | 
38 | C#CC(C)(C)NC(=O)c1cc(Cl)cc(Cl)c1 | inactive | 
39 | C[N+]1(C)CCCCC1 | inactive | 
40 | CCCSP(=O)(OCC)SCCC | inactive | 

Source: PubChem BioAssay (EPA / NIEHS)
